ChEMBL document CHEMBL1961873, “Compounds: GSK PKIS; Assays: Nanosyn kinase panel” (2012)

Experiments:
[1] = target: Leukocyte tyrosine kinase receptor (Homo sapiens) (UniProt P29376); conditions: at 1 µM;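 also: each value is the mean inhibition of LTK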
[2] = target: Tyrosine-protein kinase Lyn (Homo sapiens) (UniProt P07948); conditions: at 0.1 µM
[3] = target: Tyrosine-protein kinase Lyn (Homo sapiens) (UniProt P07948); conditions: at 1 µM
[4] = target: Tyrosine-protein kinase Lyn (Homo sapiens) (UniProt P07948); conditions: at 0.1 µM; remark: listed apart in the source
[5] = target: Tyrosine-protein kinase Lyn (Homo sapiens) (UniProt P07948); conditions: at 1 µM; remark: listed apart in the source
[6] = target: T1, Tyrosine-protein kinase Mer (Homo sapiens) (UniProt Q12866); conditions: at 0.1 µM
T1 sequence (whole entry): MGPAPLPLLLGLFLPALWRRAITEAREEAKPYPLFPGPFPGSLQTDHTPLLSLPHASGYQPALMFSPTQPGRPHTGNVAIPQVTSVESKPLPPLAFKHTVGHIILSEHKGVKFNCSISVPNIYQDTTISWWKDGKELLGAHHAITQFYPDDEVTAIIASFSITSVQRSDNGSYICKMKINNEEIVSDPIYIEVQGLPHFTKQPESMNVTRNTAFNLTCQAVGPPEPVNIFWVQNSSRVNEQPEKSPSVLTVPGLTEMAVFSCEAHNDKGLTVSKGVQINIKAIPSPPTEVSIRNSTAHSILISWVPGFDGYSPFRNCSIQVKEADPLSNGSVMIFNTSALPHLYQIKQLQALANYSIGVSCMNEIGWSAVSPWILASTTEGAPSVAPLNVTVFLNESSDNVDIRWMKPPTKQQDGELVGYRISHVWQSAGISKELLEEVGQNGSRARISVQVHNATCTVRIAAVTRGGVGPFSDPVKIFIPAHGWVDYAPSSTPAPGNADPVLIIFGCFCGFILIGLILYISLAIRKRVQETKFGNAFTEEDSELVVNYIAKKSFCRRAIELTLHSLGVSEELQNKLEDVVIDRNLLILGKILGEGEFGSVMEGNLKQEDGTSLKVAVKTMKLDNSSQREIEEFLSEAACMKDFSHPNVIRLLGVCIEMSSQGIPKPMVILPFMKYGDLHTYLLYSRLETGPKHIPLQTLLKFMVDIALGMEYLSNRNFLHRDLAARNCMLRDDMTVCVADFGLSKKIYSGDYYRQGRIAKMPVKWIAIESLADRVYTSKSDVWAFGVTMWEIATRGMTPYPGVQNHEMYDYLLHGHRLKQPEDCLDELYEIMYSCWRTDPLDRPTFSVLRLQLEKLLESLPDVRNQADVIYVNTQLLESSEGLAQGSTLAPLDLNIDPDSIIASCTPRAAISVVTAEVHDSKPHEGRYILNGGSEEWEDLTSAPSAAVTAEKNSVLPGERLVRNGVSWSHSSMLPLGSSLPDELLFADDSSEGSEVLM

[7] = target: T1, Tyrosine-protein kinase Mer (Homo sapiens); conditions: at 1 µM
[8] = target: Hepatocyte growth factor receptor (Homo sapiens) (UniProt P08581); conditions: at 0.1 µM
[9] = target: Hepatocyte growth factor receptor (Homo sapiens) (UniProt P08581); conditions: at 1 µM
[10] = target: T2, Muscle, skeletal receptor tyrosine-protein kinase (Homo sapiens) (UniProt O15146); conditions: at 0.1 µM
T2 sequence (whole entry): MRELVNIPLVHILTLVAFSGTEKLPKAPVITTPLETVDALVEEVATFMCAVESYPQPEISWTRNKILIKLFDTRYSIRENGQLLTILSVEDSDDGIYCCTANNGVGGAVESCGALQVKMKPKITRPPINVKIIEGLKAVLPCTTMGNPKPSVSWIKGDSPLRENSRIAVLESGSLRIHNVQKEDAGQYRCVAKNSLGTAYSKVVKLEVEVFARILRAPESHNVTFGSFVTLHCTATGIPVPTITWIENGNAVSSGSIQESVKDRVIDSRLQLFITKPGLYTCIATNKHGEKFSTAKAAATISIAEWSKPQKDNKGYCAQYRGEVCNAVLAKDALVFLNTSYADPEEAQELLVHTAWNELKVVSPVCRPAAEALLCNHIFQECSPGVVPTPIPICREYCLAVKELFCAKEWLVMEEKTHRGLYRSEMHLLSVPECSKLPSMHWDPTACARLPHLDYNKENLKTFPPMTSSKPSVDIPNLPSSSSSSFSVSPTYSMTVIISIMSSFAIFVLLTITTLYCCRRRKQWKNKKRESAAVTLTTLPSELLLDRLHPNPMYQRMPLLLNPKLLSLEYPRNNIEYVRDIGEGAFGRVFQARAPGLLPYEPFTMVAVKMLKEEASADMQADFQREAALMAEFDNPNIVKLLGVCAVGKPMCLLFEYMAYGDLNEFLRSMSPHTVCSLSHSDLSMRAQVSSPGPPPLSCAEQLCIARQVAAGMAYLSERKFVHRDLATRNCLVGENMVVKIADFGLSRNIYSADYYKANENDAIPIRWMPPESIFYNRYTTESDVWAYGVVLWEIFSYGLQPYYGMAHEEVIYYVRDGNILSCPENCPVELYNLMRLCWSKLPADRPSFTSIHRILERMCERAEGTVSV

[11] = target: T2, Muscle, skeletal receptor tyrosine-protein kinase (Homo sapiens); conditions: at 1 µM
[12] = target: Platelet-derived growth factor receptor alpha (Homo sapiens) (UniProt P16234); conditions: at 0.1 µM
[13] = target: Platelet-derived growth factor receptor alpha (Homo sapiens) (UniProt P16234); conditions: at 1 µM
[14] = test system: Platelet-derived growth factor receptor alpha (Homo sapiens), P16234 [D842V]; conditions: at 0.1 µM
[15] = test system: Platelet-derived growth factor receptor alpha (Homo sapiens), P16234 [D842V]; conditions: at 1 µM
[16] = test system: Platelet-derived growth factor receptor alpha (Homo sapiens), P16234 [T674I]; conditions: at 0.1 µM
[17] = test system: Platelet-derived growth factor receptor alpha (Homo sapiens), P16234 [T674I]; conditions: at 1 µM
[18] = test system: Platelet-derived growth factor receptor alpha (Homo sapiens), P16234 [V561D]; conditions: at 0.1 µM
[19] = test system: Platelet-derived growth factor receptor alpha (Homo sapiens), P16234 [V561D]; conditions: at 1 µM
[20] = target: Platelet-derived growth factor receptor beta (Homo sapiens) (UniProt P09619); conditions: at 0.1 µM;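 also: reported value is the mean percent inhibition of the kinase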

Platelet-derived growth factor receptor alpha (Homo sapiens), P16234 [V561D], sequence (P16234 whole entry V561D): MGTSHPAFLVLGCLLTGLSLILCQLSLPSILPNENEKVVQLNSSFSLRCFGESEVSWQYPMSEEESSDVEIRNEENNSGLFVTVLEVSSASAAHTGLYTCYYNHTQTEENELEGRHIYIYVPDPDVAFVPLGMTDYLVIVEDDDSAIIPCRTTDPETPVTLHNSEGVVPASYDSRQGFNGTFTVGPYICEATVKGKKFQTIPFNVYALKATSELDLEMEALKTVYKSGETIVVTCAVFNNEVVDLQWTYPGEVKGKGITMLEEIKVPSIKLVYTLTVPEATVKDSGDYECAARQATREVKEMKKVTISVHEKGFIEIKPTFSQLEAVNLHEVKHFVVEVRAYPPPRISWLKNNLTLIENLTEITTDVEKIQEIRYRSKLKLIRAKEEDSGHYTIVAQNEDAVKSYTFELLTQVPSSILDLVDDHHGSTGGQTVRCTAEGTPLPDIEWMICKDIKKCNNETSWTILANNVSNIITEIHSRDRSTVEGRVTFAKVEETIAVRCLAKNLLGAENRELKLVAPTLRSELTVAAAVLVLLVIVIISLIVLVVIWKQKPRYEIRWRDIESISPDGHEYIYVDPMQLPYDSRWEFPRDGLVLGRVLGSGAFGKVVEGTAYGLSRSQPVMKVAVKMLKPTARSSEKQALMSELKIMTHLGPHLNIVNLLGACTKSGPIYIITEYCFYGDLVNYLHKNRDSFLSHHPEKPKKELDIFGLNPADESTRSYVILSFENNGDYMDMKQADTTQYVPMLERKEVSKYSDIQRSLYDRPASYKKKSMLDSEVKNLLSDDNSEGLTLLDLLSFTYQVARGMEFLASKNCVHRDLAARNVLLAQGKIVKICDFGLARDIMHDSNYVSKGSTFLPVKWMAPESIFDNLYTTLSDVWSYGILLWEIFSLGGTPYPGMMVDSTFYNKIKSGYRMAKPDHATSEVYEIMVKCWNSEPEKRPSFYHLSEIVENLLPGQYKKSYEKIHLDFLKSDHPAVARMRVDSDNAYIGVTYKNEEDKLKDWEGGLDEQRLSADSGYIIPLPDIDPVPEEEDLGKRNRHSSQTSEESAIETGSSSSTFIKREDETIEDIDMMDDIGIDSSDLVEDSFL
Platelet-derived growth factor receptor alpha (Homo sapiens), sequence (P16234 whole entry): as the sequence (P16234 whole entry V561D) above, with D561V counted along it
Leukocyte tyrosine kinase receptor (Homo sapiens), sequence (P29376 whole entry): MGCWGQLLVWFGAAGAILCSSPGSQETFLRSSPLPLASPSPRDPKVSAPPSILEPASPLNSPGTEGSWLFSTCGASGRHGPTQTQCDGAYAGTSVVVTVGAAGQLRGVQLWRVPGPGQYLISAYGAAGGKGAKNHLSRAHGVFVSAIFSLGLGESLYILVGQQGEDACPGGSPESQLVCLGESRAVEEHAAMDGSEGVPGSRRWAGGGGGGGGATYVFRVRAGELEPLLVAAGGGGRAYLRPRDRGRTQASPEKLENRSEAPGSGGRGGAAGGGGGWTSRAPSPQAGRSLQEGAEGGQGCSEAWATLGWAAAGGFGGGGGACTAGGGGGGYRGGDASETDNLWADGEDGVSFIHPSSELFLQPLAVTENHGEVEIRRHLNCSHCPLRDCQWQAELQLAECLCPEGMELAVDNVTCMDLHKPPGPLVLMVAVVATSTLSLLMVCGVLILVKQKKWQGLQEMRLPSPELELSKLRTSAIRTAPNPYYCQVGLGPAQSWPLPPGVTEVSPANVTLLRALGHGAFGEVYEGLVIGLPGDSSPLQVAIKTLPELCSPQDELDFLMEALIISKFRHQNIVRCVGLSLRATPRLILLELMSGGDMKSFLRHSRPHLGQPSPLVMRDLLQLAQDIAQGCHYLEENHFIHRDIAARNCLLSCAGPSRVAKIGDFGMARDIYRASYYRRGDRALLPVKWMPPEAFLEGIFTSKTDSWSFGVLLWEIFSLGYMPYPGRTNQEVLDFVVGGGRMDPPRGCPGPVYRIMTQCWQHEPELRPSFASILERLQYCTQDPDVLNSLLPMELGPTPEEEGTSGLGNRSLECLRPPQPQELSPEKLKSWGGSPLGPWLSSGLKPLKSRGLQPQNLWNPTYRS
Platelet-derived growth factor receptor alpha (Homo sapiens), P16234 [D842V], sequence (P16234 whole entry D842V): as the sequence (P16234 whole entry V561D) above, with D561V, D842V counted along it
Tyrosine-protein kinase Lyn (Homo sapiens), sequence (P07948 2-512 limits assumed): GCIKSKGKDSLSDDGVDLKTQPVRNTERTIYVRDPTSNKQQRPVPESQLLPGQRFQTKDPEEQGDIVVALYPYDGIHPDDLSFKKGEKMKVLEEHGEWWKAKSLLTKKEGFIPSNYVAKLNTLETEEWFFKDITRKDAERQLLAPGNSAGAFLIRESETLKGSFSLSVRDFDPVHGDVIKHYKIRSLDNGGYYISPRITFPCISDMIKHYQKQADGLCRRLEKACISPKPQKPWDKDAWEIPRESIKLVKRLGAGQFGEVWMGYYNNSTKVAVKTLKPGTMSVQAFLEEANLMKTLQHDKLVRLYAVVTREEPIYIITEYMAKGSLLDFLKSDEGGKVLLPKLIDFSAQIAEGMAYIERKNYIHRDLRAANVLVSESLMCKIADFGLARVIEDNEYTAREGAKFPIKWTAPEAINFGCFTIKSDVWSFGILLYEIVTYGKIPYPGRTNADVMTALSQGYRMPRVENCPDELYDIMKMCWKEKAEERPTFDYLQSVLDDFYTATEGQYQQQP

SMILES | inhibition [1] | inhibition [2] | inhibition [3] | inhibition [4] | inhibition [5] | inhibition [6] | inhibition [7] | inhibition [8] | inhibition [9] | inhibition [10] | inhibition [11] | inhibition [12] | inhibition [13] | inhibition [14] | inhibition [15] | inhibition [16] | inhibition [17] | inhibition [18] | inhibition [19] | inhibition [20]
O=C(Nc1ccc(Oc2ccc3[nH]c(NC(=O)c4ccccc4)nc3c2)cc1)Nc1cc(C(F)(F)F)ccc1F | 3.76% | 5.73% | 27.5% | 3.48% | 23.4% | 1.3% | 3.74% | 4.39% | 19.2% | 13.9% | 63.9% | 27.8% | 78.4% | 1.94% | 8.54% | 13% | 83.1% | 25.5% | 79.4% | 9.24%
COc1cc(Nc2ncc3c(C)nc(-c4cccc(C(F)(F)F)c4)n3n2)cc(OC)c1OC | 4.56% | 8.46% | 27.6% | 5.92% | 21.9% | 1.71% | 4.47% | 8.25% | 9.19% | 3.85% | 19% | 13% | 25.8% | 2.68% | 13.1% | 7.3% | 8.12% | 5.66% | 14.6% | 10.3%
Cc1ccc(NC(=O)c2ccoc2)cc1-c1ccc(C(=O)NCC2CC2)cc1 | 3.16% | 3.73% | 3.68% | 3.72% | 4.12% | 1.1% | 1.81% | 11.4% | 0.85% | 0.54% | 1.19% | 3.05% | 4.97% | 0.3% | 0.74% | 0.22% | 4.2% | 0.35% | 1% | 1.42%
O=C1Nc2ccccc2/C1=C/Nc1ccc(-n2cncn2)cc1 | 7.47% | 6.77% | 21.6% | 4.42% | 17.3% | 1.28% | 5.61% | 5.14% | 13.6% | 3.92% | 30.9% | 10.5% | 45.5% | 4.56% | 24.2% | 13.1% | 67.2% | 10.8% | 44.8% | 7.25%
O=C(Nc1n[nH]c2cc(-c3ccccc3)ccc12)C1CC1 | 9.93% | 5.94% | 9.06% | 2.77% | 5.33% | 1.8% | 5.12% | 0.84% | 5.86% | -0.17% | 4.91% | 8.78% | 20.4% | 2.33% | 8.97% | 4.04% | 9.67% | 4.85% | 19.4% | 6.45%
C[C@@H](Oc1cc(-n2cnc3ccc(OCC4CCN(C)CC4)cc32)sc1C(N)=O)c1ccccc1Cl | 10.3% | 5.95% | 17.7% | 4.21% | 13.8% | 1.86% | 5.73% | 2.19% | 9.62% | 41.5% | 88.3% | 26.5% | 75.7% | 10.9% | 54.2% | 12.7% | 62.1% | 14.7% | 64.7% | 39.8%
Fc1ccc(-c2ncn(CCCN3CCOCC3)c2-c2ccncc2)cc1 | -2.09% | -0.59% | -0.14% | -1% | -0.37% | 0.24% | -0.01% | 3.89% | -1.62% | -0.13% | 1.32% | 6.11% | 7.26% | 2.37% | 1.54% | 1.55% | -0.15% | -0.24% | 3.42% | -0.37%
Fc1ccc(-c2ncn(C3CCNCC3)c2-c2ccnc(Oc3ccc(F)c(F)c3)n2)cc1 | 2.29% | 3.84% | 3.75% | 2.34% | 2.48% | 1.13% | 1.39% | 7.87% | 4.17% | 2.92% | 4.68% | 11% | 14.7% | 2.91% | 3.42% | 1.08% | 7.95% | 2.26% | 5.74% | 5.46%
CN(C)c1ccc2c(c1)/C(=C/Nc1ccc(S(N)(=O)=O)cc1)C(=O)N2 | 2.8% | 3.6% | 22.4% | 2.71% | 17.4% | 1.88% | 10.8% | -0.65% | 4.48% | 8.66% | 46.8% | 26.7% | 66.9% | 14.4% | 65.3% | 3.45% | 28.2% | 14.9% | 60.9% | 26.8%
COc1cc(Nc2ncc(-c3ccccc3)o2)cc(OC)c1OC | 1.47% | 7.48% | 47.8% | 5.8% | 46.5% | 3.23% | 3.53% | 2.19% | 2.13% | 1.59% | 14.5% | 17.7% | 69.6% | 9.16% | 43% | 27.4% | 77.7% | 35.7% | 76.1% | 23%
COc1ccc(-c2ccc3c(NC(=O)C4CC4)n[nH]c3n2)cc1 | 1.49% | 1.25% | 5.43% | 0.89% | 5.03% | 0.16% | 3.67% | 1.87% | 7.43% | 0.33% | 3.83% | 3.05% | 12.2% | 1.56% | 5.35% | 3.4% | 7.13% | 4.3% | 9.71% | 1.45%
Cc1ccc(C(=O)NC(C)C)cc1-c1ccc(C(=O)NCC2CC2)cc1 | -1.83% | -2.52% | -1.28% | -1.84% | -0.78% | -1.23% | -0.29% | -2.98% | -5.28% | -2.44% | -2.53% | 0.96% | 2.31% | 2.27% | 2.56% | 1.13% | 4.14% | 1.87% | 2.98% | 0.76%
COc1cc(Nc2ncc3c(C)nc(-c4cccc(Oc5ccccc5)c4)n3n2)cc(OC)c1OC | 3.54% | 3.39% | 4.7% | 1.89% | 3.75% | 1.36% | 1.57% | 1.11% | -0.18% | 1.49% | 4.06% | 3.72% | 10.5% | 2.21% | 5.9% | 1.26% | 1.96% | 1.43% | 9.34% | 0.58%
